Data from the OligoGym collection.

Biological target: LPAR3
Experiment: pooled miR-30 sensor sort-seq; sequence = guide strand
Conditions: shRNA
Also: reference of the scale not given here.

Sequence | sensor-assay potency score (higher = more potent)
TAAGACAGTCATCACCGTCTTC | -0.295
TTGACGTACACGTAGATCCGCA | 0.439
TTGACAGTCAAAGTTTTTGAAA | -1.6
TTCTGTTTTTGATCACTGCCGC | -0.331
TTGCAGACTGCACCTTGGCTAA | -1.28
TAAATTAGCCAACAGGTAGTAG | -0.542
TTCCTGTCCAGTCATCGACAGT | -1.5
TTAAACATCAGGAATACATAGG | -0.219
TTCCTCTTGACGTACACGTAGA | -0.848
ATGAGGTTGGACACTGTCCAGA | -1.36
TTGTAGGAGTAGATGATGGGGT | -0.155
TTGGCTAATACTATCCTCTATG | -0.824

Biological target: LRCH2
Experiment: as above
Conditions: shRNA

Sequence | sensor-assay potency score (higher = more potent)
TTTATTATTACTGACGACCAAA | -1.09
TTGCAATGGATTGTTATCCAAA | -1.31
TACTTGTAAATGATGCAGCTTT | 0.0854
TTGTTCATCTATTTGATCCTTC | 0.648
TTTATTACAAGAGAAATCCAGC | -0.214
TTAAACATATCTGTGCTGGTGG | 0.402
TTCATCTGCTGAGACACTCTTT | 0.135
TTCTTCTCATTGTAAATCCTGG | -0.64
TTCATCTATTTGATCCTTCTGA | 0.249
TTCATTGCCACTTGAACTCTTC | 0.503
TATTACTTGTAAATGATGCAGC | 0.387
TATCCATTCTGCAACATGCTTG | -0.471

Biological target: LRRC14
Experiment: as above
Conditions: shRNA

Sequence | sensor-assay potency score (higher = more potent)
TACCACTGTCTTCTTGTCCATG | -0.472
TTGTCCTCGCCATCCACGGAGG | -1.48
TTGAAGCGCAGGTCCACGCGGC | -0.0617
TGGCACTGCAGCACCTGCCGTG | -0.778
TAGCGGAAGTTGTCCTCGCCAT | -0.494
TTGAGGTGGGCAGCATGTGGGC | -1.24
TTGTCCATGAAGGCCACCTTGA | -1.21
TACGGCAGCAGTACAGTCCCAC | -0.572
ATGCACATAGTGGAGCCGCAGG | -1.72
TCACGCAGACAGGTGAAGCGGC | -0.746
TTCCACACCATCATCCAAGAGG | -1.09
TAGCAGTCCACAGGGAAGGGGT | -0.698
